FLuc counter = firefly luciferase modulation, counter-screen for miR-21 project; purified FLuc, Km substrates, luminescence inhibition; Potency, µM (titrated, usually from 57.5 µM), inactives show at the top dose activity change, negative = inhibition, actives largely listed as inhibitors; P08659; AID 588342; hit rate 6.9% among 360,000;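 further: plate controls were vehicle for no effect and reference inhibitor for full effect; nearly all actives have a fitted effect of over 55% in size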
Target sequence (P08659 whole entry, looked up): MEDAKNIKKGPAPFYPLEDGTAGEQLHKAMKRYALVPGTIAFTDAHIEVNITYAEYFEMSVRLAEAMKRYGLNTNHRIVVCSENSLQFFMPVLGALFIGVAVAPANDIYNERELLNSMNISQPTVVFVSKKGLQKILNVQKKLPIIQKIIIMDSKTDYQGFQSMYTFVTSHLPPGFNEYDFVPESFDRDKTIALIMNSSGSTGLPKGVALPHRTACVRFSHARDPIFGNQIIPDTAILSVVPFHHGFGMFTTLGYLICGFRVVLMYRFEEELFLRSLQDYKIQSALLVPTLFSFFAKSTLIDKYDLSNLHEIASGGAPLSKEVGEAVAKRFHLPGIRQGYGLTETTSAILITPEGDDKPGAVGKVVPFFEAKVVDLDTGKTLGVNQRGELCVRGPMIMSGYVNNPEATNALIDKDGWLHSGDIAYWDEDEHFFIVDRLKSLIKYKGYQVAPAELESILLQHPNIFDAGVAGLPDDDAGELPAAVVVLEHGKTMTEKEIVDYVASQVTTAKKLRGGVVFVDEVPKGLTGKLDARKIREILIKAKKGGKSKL
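Purified P. pyralis luciferase, 10 nM final, with Km-level 10 uM D-luciferin and 10 uM ATP in 50 mM Tris acetate pH 7.5, 10 mM Mg acetate, 0.01% Tween-20, 0.05% BSA; 6-point qHTS titration about 60 µM downward; luminescence read.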
NPC1 promoter act = activators of NPC1 promoter; Huh7 NPC1 promoter luciferase reporter, 24 h; hit rate 2.4% among 320,000; AID 485313; Potency, µM (titrated, usually from 9.22 µM), inactives show at the highest dose activation, most hits filed as activators; further: % of control where 0% means no effect; nearly all actives have a fitted effect of over 60% in size
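Stable NPC1-promoter luciferase Huh7 line; cpd (DMSO) 24 h, 37 °C, 5% CO2; Amplite luciferase reagent 10 min RT; luminescence readout. qHTS format.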
ELG1 genotoxic = inducers of genotoxicity in HEK293T ELG1-luciferase cells | HEK293T ELG1-luciferase reporter, luminescence, 16 h | Potency, µM (top dose mostly 46 µM), for inactives: at the highest dose activity change, positive = activation, actives largely listed as activators | hit rate 1.3% among 330,000 | AID 504466; further: % of control where 0% means no effect; nearly all actives have a fitted effect of over 60% in size
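Luminescence read-out: rising ELG1-luciferase signal, reflecting elevated ELG1 protein under genetic stress, flags genotoxic compounds. Cells were treated for 16 hr at 37 °C before ONE-Glo detection.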
SMN2 splice enh = increases expression of the SMN2 splice variant. HEK293 SMN2-luciferase splicing reporter, luminescence, 30-36 h. Potency, µM (top dose mostly 46.1 µM), inactives show at the top dose activity change, positive = activation, most hits filed as activators. hit rate 2.8% among 210,000. AID 1458; further: % of control where 0% means no effect; nearly all actives have a fitted effect of over 55% in size
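HEK293 cells carry an SMN2 minigene-luciferase reporter in which exon 7 inclusion puts luciferase in frame. Cells were seeded at 2000 cells/well, attached for 10-12 hours, then exposed to compounds for 30-36 hours at 37C before ONE-Glo luminescence.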
Luc counter = counter-screen: inhibitors of Kinase-Glo firefly luciferase | Q27757 | Kinase-Glo luciferase, ATP luminescence, 8 min | Potency, µM (highest dose often 38.3 µM), for inactives: top-dose activity change, negative = inhibition, actives largely listed as inhibitors | hit rate 0.28% among 200,000 | AID 1379; further: on the % scale 0 is the no-effect control and ±100 the full control effect; nearly all actives have a fitted effect of over 60% in size
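Compounds were added to a substrate mix at pH 7.2 (50 mM imidazole, 10 uM ATP, within the enzyme's linear range), followed by Kinase-Glo detection reagent; luminescence was measured after 8 minutes at ambient temperature.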
Rab9 promoter act = activators of Rab9 promoter; AID 485297; Huh7 Rab9 promoter-luciferase reporter, luminescence, 24 h; Potency, µM (titrated, usually from 9.22 µM), without a hit: at the top dose activation, negative = inhibition, actives largely listed as activators; hit rate 2.8% among 320,000; further: % of control where 0% means no effect; nearly all actives have a fitted effect of over 60% in size
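Luciferase signal after 10 min detection reagent at ambient indicates Rab9 promoter upregulation; stably transfected Huh7 cells were treated 24 h with compound in DMSO at 37 °C, 5% CO2.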
Numbers without * were called inactive; ? = inconclusive; . = not tested or not shown; ! = a repeat was not active; [ ] = dose if it differs, or a comment. Sampled rows, rich in hits. Any-hit rate of the full collection: about 7.4%. The call rests on the fitted dose curve; in most records, active means well fitted curve in the direction sought with a large enough effect; inconclusive means small, poorly fitted or top-dose-only effect, or another doubt; inactive means no such curve, though single readings can be large; an effect the other way counts as inactive or inconclusive. Potency means the concentration at half of the fitted maximal effect.

SMILES	FLuc counter	NPC1 promoter act	ELG1 genotoxic	SMN2 splice enh	Luc counter	Rab9 promoter act
CC(C)(C)c1ccc(C(=O)NNc2ncccc2-n2cccc2)cc1	-8.1%	10.0%	-4.4%	.	.	9.5%
CCc1ccc(NC(=S)Nc2ccc(S(=O)(=O)Nc3ncccn3)cc2)cc1	?	0.9%	9.4%	-4.9%	1.4%	2.9%
O=C(NCC1CCCO1)c1sc2ccccc2c1Cl (stereo not drawn)	19µM*	?	?	12.6µM*	0.6%	?
c1ccc(CNc2ncnc3nc[nH]c23)cc1	-2.1%	1.2%	-4.8%	-3.4%	-0.4%	2.5%
COc1ccc(/C=C/c2nnc(NC(=O)CC(C)C)s2)cc1	?	11.8%	0.1%	.	.	11.9%
CCOc1ccc(NC(=O)Nc2cccn(Cc3ccccc3)c2=O)cc1	9.53µM*	2.8%	-0.5%	-20.2%	-3.8%	0.2%
CCOc1cc(/C=C2\SC(=S)N(C(C(=O)O)c3ccccc3)C2=O)ccc1O (stereo not drawn)	?	-3.4%	-2.5%	.	.	-3.5%
Cc1cc(C(=O)OCc2nc3ccccc3s2)c(C)o1	19µM*	.	.	-2.0%	-4.0%	.
CC(Oc1cccc(Cl)c1)C(=O)Nc1ccc(S(=O)(=O)N(C)C2CCN(C)CC2)cc1 (stereo not drawn)	6.3%	-6.0%	-0.4%	.	.	-4.8%
CC12CCC(C(=O)NCCCN3CCOCC3)(C(Br)C1=O)C2(C)C (stereo not drawn)	-0.1%	-1.1%	0.8%	.	.	0.4%
O=C(NCc1ccccc1)c1ccc2c(c1)nc1n2CCOC1	-10.2%	.	.	.	.	.
O=C(c1cc(-c2ccccc2)nc2ccccc12)N1CCN(c2ccccc2O)CC1	10.7µM*	10.8%	-22.0%	.	.	23.6%
CC(=O)c1ccc(N2CCN(C(=O)c3cc4c(s3)-c3ccccc3OC4)CC2)cc1	-7.1%	.	.	6.5%	.	.
CCc1ccc(C(=O)Nc2nc3ccccc3[nH]2)cc1	0.107µM*	0.1µM*	?	.	.	?
CCNC(=S)NNC(=O)c1cc(-c2cccc(OC)c2)nc2ccccc12	0.675µM*	24.3%	?	?	?	15.2%
Cc1c(O)ccc(/C=N/Nc2ncccc2[N+](=O)[O-])c1O	1.07µM*	0.562µM*	2.59µM*	.	.	3.16µM*
C/C(=N/N=C/c1ccccc1O)c1ccccc1O	1.07µM*	24.6%	6.51µM*	.	.	?
COCCN(Cc1nc(-c2ccc(-c3ccccc3)cc2)oc1C)C(C)C	9.53µM*	-19.9%	0.92µM*	.	.	?
C#CCOCCOCCOCCNc1nc(N2CCN(C(=O)[C@H](CCCCN)n3cc(C(N)CO)nn3)CC2)nc(N2CCN(C(=O)[C@H](CCC(=O)O)n3cc(C(N)[C@H](C)CC)nn3)CC2)n1 (stereo partly drawn)	-1.0%	1.4%	0.9%	.	.	0.8%
CCOC(=O)Cc1csc(NC(=O)c2ccco2)n1	?	?	16.4µM*	7.94µM*	-3.8%	?
O=C(/C=C/c1ccc(Cl)c([N+](=O)[O-])c1)Nc1cccc(NC(=O)c2ccco2)c1	?	-31.3%	-1.8%	25.3%	-2.5%	-2.8%
O=C1C(=O)c2ccccc2C(O)=C1C(CCc1ccccc1)C1=C(O)c2ccccc2C(=O)C1=O	.	.	.	-11.7%[9.22 µM]	-23.8%[7.66 µM]	.
CCCCOc1ccccc1C(=O)Nc1nonc1-c1ccccc1	?	.	.	-24.5%	.	.
Cc1ccc2oc(-c3cccc(NC(=O)/C=C/c4cccc([N+](=O)[O-])c4)c3C)nc2c1	3.38µM*	?	-0.3%	12.6µM*	-5.3%	4.47µM*
CN(C(=O)COC(=O)C1COc2ccccc2O1)c1c(N)n(Cc2ccccc2)c(=O)[nH]c1=O (stereo not drawn)	0.9%	0.7%	0.2%	.	.	-2.3%
SMILES	FLuc counter	NPC1 promoter act	ELG1 genotoxic	SMN2 splice enh	Luc counter	Rab9 promoter act
CN(C)c1cccc(C(=O)OCC(=O)N(C)c2ccccc2)c1	-2.0%	1.4%	0.3%	.	.	-1.4%
CCOC(=O)COn1c(=O)c(-c2cc3ccccc3o2)[n+]([O-])c2ccccc21	2.39µM*	?	?	14.1µM*	-4.8%	2.24µM*
C/C(=N/NC(=O)CCC(=O)Nc1ccc(Br)cc1)c1ccc(Br)cc1	-1.7%	1.0%	-1.3%	.	.	0.2%
COC(=O)c1cc(-c2ccccc2)sc1N	21.3µM*	24.7%	?	-34.4%	-1.1%	26.1%
O=C(Nc1ccccn1)c1ccco1	?	?	9.0%	?	-7.1%	?
CCSc1nnc(NC(=O)CSc2nc3c(cc2C#N)CCCC3)s1	12µM*	1.78µM*	13.0%	7.94µM*	-1.5%	3.16µM*
COc1cccc(/C=C2\SC(=O)N(CC(=O)NC3CCS(=O)(=O)C3)C2=O)c1 (stereo not drawn)	16.9µM*	-13.6%	6.1%	.	.	-0.3%
COc1ccc(/C=C/c2nnc(NC(=O)CSc3ccc(Cl)cc3)s2)cc1	-0.1%	?	?	10µM*	1.2%	?
CC(=O)Nc1ccc(-c2csc(N3CCC(C(N)=O)CC3)n2)cc1	-11.3%	.	.	.	.	.
Cc1ccc(-n2nc3ccc(N)cc3n2)cc1Cl	0.675µM*	?	?	.	.	?
CCOc1ccc(NC(=O)CSc2cn(CC(=O)N3CCOCC3)c3ccccc23)cc1	5.2%	.	.	.	.	.
CCCCCCn1nc(C(=O)N(CCOC)c2c(N)n(CCCC)c(=O)[nH]c2=O)c2ccccc2c1=O	1.4%	-3.8%	11.6%	.	.	-1.0%
N#C/C(=C\c1ccccc1)c1ccccn1	19µM*	?	?	21.3%	-9.7%	?
Cc1ccc(NC(=O)c2ccc3ccccc3n2)cc1S(=O)(=O)N(C)C	4.26µM*	?	?	22.4µM*	-0.2%	2.82µM*
COc1ccccc1CCNC(=O)C(=O)NCC1OCCN1S(=O)(=O)c1ccc(C)cc1 (stereo not drawn)	3.3%	-3.3%	-1.1%	.	.	0.5%
C[C@H](NC(=O)[C@@H]1Cc2ccccc2CN1)C(=O)Nc1ccc2c(c1)OCCO2	-6.1%	-1.1%	8.5%	.	.	6.5%
Cc1nnc(SCc2ccc3c(c2)OCO3)s1	?	20.5%	20.6µM*	12.7%	1.2%	?
Cc1ccc2ncc(C(=O)NCc3ccccc3Cl)c(=O)n2c1	-6.8%	.	.	0.2%	.	.
COc1cccc(-c2nc(C(N)=O)c3c(n2)n(-c2ccc4c(c2)OCO4)c(=O)n3C)c1OC	-6.1%	.	.	.	.	.
CCC1CN(C(=O)N2CCC(C(=O)Nc3ccccc3F)CC2)c2ccccc2O1 (stereo not drawn)	10.7µM*!	-0.9%	-3.4%	.	.	3.5%
CSc1ccccc1NC(=O)Nc1cccc(F)c1	21.3µM*	15.6%	1.3%	.	.	?
O=C1/C(=C/c2cccnc2)CC/C1=C\c1cccnc1	?	-1.6%	-22.4%	-20.8%	-5.4%	-8.6%
OC(COc1ccc2ccccc2c1Cl)CN1CCOCC1 (stereo not drawn)	16.9µM*	?	?	?	10.7%	?
CCN(CC)c1ccc(/C=N/NC(=O)Cc2cccs2)cc1	26.9µM*	11.5%	3.0%	-1.3%	-0.1%	-3.3%

Screening data: PubChem BioAssay, National Center for Advancing Translational Sciences (NCATS)
